Compound activity (PubChem BioAssay)
ALDH1A1 inh – inhibitors of human aldehyde dehydrogenase 1A1; P00352; Potency, µM (doses to about 75.3 µM), usual class: inhibitors; Purified ALDH1A1, NADH fluorescence, propionaldehyde substrate; 220,000 tested, 7.3% active; AID 1030
ALOX12 inhib – blocks human 12-lipoxygenase activity | P18054 | purified 12-hLO, xylenol orange hydroperoxide absorbance | Potency, µM (series often up to 57.1 µM), hits mostly inhibitors | 150,000 tested, 0.12% active | AID 1452; active means well fitted curve in the direction sought with a large enough effect; inconclusive means small, poorly fitted or top-dose-only effect, or another doubt; inactive means no such curve, though single readings can be large; an effect the other way counts as inactive or inconclusive; further: nearly all actives have a fitted effect of over 55% in size
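Purified human 12hLO (150 nM final) was preincubated with compounds for 15 min at room temperature in 25 mM Hepes pH 7.0, 0.01% Triton X-100, then reacted with 40 uM arachidonic acid for 30 min. Hydroperoxide was detected with ferrous iron/xylenol orange.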
PNC inhibitor – inhibitors of perinucleolar compartment assembly. activity change (PNC), negative = inhibition, % at 10 µM. PC3M PTB-GFP, PNC prevalence imaging, 16 h; active compounds read low. AID 2417. 140,000 tested, 3.1% active;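 active means readout at or below -70, meaning at least 70% loss of cells showing the perinucleolar compartment, a nuclear body marking cancer cells; inconclusive means readout between -30 and a set limit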
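Read-out is percentage of cells bearing a perinucleolar compartment, from automated 20x imaging of fixed, Hoechst-stained PC3M PTB-GFP cells. Cells were seeded 4 h, then exposed 16 h to compound (23 nl of library stock) in duplicate plates.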
IMPase cell inh – cell-permeable inhibitors of inositol monophosphatase (IMPase) | CHO-M1 cells, IP1 accumulation, HTRF TR-FRET ratio | inhibition (IP1 accumulation), % at 46.1 µM | 120,000 tested, under 10 active | AID 901; active means well fitted curve in the direction sought with a large enough effect in the signal ratio, not every such curve was filed as active; inconclusive means small, poorly fitted or top-dose-only effect, or a change in a side signal; inactive means no such curve, though single readings can be large or run the other way; the % refers to the signal ratio;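 further: cells stimulated with carbachol in lithium chloride buffer; higher means more IMPase inhibition seen as more IP1 and lower FRET ratio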
Target sequence (P97697 whole entry, looked up): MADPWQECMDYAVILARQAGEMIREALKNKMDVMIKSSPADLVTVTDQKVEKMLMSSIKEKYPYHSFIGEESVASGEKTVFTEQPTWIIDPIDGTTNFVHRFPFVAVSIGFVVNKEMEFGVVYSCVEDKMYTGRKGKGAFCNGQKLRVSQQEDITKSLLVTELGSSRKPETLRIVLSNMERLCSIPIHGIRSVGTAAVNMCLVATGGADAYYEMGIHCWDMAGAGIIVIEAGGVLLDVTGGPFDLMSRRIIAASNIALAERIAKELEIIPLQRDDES
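Seeded CHO-M1 cells were dosed with compound at up to 46 uM, stimulated with carbachol for 30 min, then lysed in IP-One detection reagents. Higher IP1 lowers the TR-FRET signal.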
HPGD block – blocks human HPGD enzyme activity; P15428; purified HPGD, NADH fluorescence kinetic, PGE2 substrate; Potency, µM, usual class: inhibitors; 150,000 tested, 4.3% active; AID 894
Target sequence (P15428 whole entry, looked up): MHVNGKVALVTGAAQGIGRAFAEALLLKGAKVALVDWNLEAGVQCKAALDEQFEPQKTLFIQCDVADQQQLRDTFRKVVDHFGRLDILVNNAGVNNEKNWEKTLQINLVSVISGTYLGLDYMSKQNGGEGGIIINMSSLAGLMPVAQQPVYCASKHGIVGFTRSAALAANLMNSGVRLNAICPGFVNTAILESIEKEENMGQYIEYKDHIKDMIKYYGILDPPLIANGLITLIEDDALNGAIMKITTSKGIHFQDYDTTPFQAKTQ
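NADH formation kinetics: reaction with 30 uM PGE2 and 1 mM NAD+ (final), 20 nM enzyme, Tris-HCl pH 8 with Tween 20, after 15 min compound preincubation at room temperature. Fluorescence change, last versus first of five reads.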
IMPase Li inh – membrane-permeable IMPase blocker, potentiated with lithium | CHO-M1 cells, IP1 TR-FRET (IP-One), carbachol + lithium | 210,000 tested, 0.35% active | AID 1457 | Potency, µM (titrated, usually from 59.4 µM), actives largely listed as inhibitors; active means well fitted curve in the direction sought with a large enough effect; inconclusive means small, poorly fitted or top-dose-only effect, or another doubt; inactive means no such curve, though single readings can be large; an effect the other way counts as inactive or inconclusive;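 further: IP1 builds up when IMPase is blocked and the TR-FRET signal falls; nearly all actives have a fitted effect of over 50% in size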
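CHO cells stably expressing M1 receptor (2000/well) were cultured 16–30 h, then exposed to compounds with a small lithium addition for 30 min at 37C. IP1 was measured by TR-FRET competition; AC50 from Hill fits.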
Each line names hits and unclear results; the compound was inactive in the other large screens. In the library only some 11% were active in any assay of this set; here they are far more common. Unless noted, the call rests on the fitted dose curve; in most records, active means well fitted inhibition curve with a large enough effect (not every such curve was filed as active); inconclusive means small, poorly fitted or top-dose-only effect, or another doubt; inactive means no such curve, though single readings can be large or run the other way.

CSc1nc(C)cc(-n2cc(F)c(=O)[nH]c2=O)n1	HPGD block 14µM
COc1ccc(NC(=S)Nc2ccc(OC)cc2OC)c(OC)c1	ALDH1A1 inh 20µM, HPGD block 25µM (no result: IMPase cell inh)
NNC(=O)c1cccc(COc2ccccc2Br)c1	ALDH1A1 inh 3.55µM
Cc1ccc(-n2c(C3CC3c3ccc(Cl)cc3)n[nH]c2=S)cc1 (centres undefined)	ALOX12 inhib inconclusive, PNC inhibitor inconclusive, HPGD block 8.9µM
CC(=O)NCC(=O)OCC(=O)Nc1ccc(C(C)=O)cc1	ALDH1A1 inh 22µM, HPGD block inconclusive
COc1ccc(CC(N)C(=O)NC2C(CO)OC(n3cnc4c(N(C)C)ncnc43)C2O)cc1 (centres undefined)	none (no result: PNC inhibitor, IMPase cell inh)
COc1ccc(-c2cc(C(F)(F)F)nc(SCC(=O)NCC(C)C)n2)cc1OC	none (no result: ALDH1A1 inh, ALOX12 inhib, PNC inhibitor, HPGD block, IMPase Li inh)
COCCCN=C(c1ccco1)n1c(=S)nc(-c2ccco2)n(CCCOC)c1=S	ALDH1A1 inh 3.5µM, PNC inhibitor inconclusive, HPGD block 28µM
Cn1c(=O)c(CCc2ccccc2)nc2cnc(OCc3ccccc3)nc21	ALDH1A1 inh 11µM (no result: ALOX12 inhib, PNC inhibitor, IMPase cell inh, HPGD block)
COc1ncc2nc(-c3cccs3)c(=O)n(CCc3ccccc3)c2n1	ALDH1A1 inh inconclusive (no result: ALOX12 inhib, PNC inhibitor, IMPase cell inh, HPGD block)
C/C(N)=C(/C#N)C(=O)COC(=O)c1ccc(C)c(S(=O)(=O)N2CCCCC2)c1	ALDH1A1 inh inconclusive, HPGD block 12.6µM
CCN(CC)C1=CC(=O)OC12CCCCC2	ALDH1A1 inh 14.1µM, HPGD block 35.5µM
O=C1CC(Sc2nnnn2C2CCCCC2)C(=O)N1c1ccccc1 (centres undefined)	ALDH1A1 inh 3.5µM, PNC inhibitor -100, HPGD block inconclusive
Cc1ccc(S(=O)(=O)N/N=C2/CC(c3ccccc3)Oc3ccccc32)cc1[N+](=O)[O-] (centres undefined)	ALDH1A1 inh 7.1µM, IMPase Li inh inconclusive
O=C(O)c1ccccc1N/N=C\c1ccnc2ccccc12	ALDH1A1 inh inconclusive, HPGD block 12.6µM
Cc1cccc(NC(=O)COc2cccc3c2CCN(C)C3=O)c1C	ALDH1A1 inh inconclusive (no result: ALOX12 inhib, PNC inhibitor, IMPase cell inh, HPGD block)
COc1cc(/C=N/Nc2ncc(C(F)(F)F)cc2Cl)cc(OC)c1O	HPGD block 14µM (no result: IMPase cell inh)
CN(C)Cc1ccccc1-c1cc(NCc2ccccc2)ncn1	ALDH1A1 inh inconclusive (no result: ALOX12 inhib, PNC inhibitor, IMPase cell inh, HPGD block)
COc1ccc(C2SCCN2C(=S)Nc2ccc(F)cc2)cc1 (centres undefined)	ALDH1A1 inh inconclusive
O=C(CN1CCCC1)Nc1ccc(Oc2ccc(NC(=O)CN3CCCC3)cc2)cc1	HPGD block 25µM
Cc1cccc(OCCN2C(=O)C(=O)c3cc(C)ccc32)c1	ALDH1A1 inh 0.631µM (no result: ALOX12 inhib, PNC inhibitor, IMPase cell inh, HPGD block)
NNC(=O)c1ccc(COc2cccc3ccccc23)cc1	ALDH1A1 inh 7.94µM
COc1cccc(Cn2c(=O)c(CCc3ccccc3)nc3cnc(OC)nc32)c1	none (no result: PNC inhibitor, IMPase cell inh)
Cc1cc(SCC(=O)Nc2nsc(-c3ccc(C(C)(C)C)cc3)n2)nc2ccccc12	none (no result: ALDH1A1 inh, ALOX12 inhib, PNC inhibitor, HPGD block, IMPase Li inh)
O=C(CCCn1c(=S)[nH]c2ccc(Br)cc2c1=O)NCC1CCCO1 (centres undefined)	ALDH1A1 inh 1.41µM, HPGD block 7.08µM
CCOC(=O)c1sc(=S)n(Cc2ccccc2)c1N	none
Nc1cc(=O)[nH]c(SCC(=O)Nc2cccc(Cl)c2)n1	none
CC(C)OCCCN1CN(S(=O)(=O)c2cccc(Cl)c2)c2nc3ccccc3nc21	ALDH1A1 inh inconclusive
COc1ccc(NC(=O)CSc2nc(O)c(C/C=C/c3ccccc3)c(=O)[nH]2)cc1	none (no result: ALDH1A1 inh, ALOX12 inhib, PNC inhibitor, HPGD block, IMPase Li inh)
COc1ccc(C(=O)N/N=C/c2cc3ccccc3[nH]c2=S)cc1	ALDH1A1 inh 1.41µM, ALOX12 inhib 17.8µM, HPGD block 1.26µM
CCc1cc(=O)oc2cc3occ(C)c3cc12	ALDH1A1 inh inconclusive, PNC inhibitor inconclusive (no result: IMPase cell inh)
O=C(c1csnn1)N1CCC2(CC1)CCN(c1ccccn1)CC2	ALDH1A1 inh inconclusive (no result: PNC inhibitor, IMPase cell inh)
Cc1ccc2cc(CN(CC3CCCO3)C(=S)NCc3ccco3)c(=O)[nH]c2c1C (centres undefined)	ALDH1A1 inh 22.4µM, PNC inhibitor inconclusive
O=C(Nc1ccon1)c1sc2cc(F)ccc2c1Cl	PNC inhibitor -100
COc1ccc(-c2nc(SC)n(C)c(=O)c2C#N)cc1OC	ALDH1A1 inh inconclusive, HPGD block inconclusive
O=C(c1ccc(Br)s1)N1CCN(C/C=C/c2ccccc2)CC1	ALDH1A1 inh 17.8µM
CC(=O)N1CCC2(CCCN(C(=O)Nc3cccc(F)c3)C2)CC1	none (no result: PNC inhibitor, IMPase cell inh)
C[C@@H]1/C(=N/O)CC2C[C@@H]1C2(C)C	ALDH1A1 inh 11.2µM (no result: PNC inhibitor, IMPase cell inh)
Cc1ccc(S(=O)(=O)Nc2ccc(C(OC(=O)c3ccccc3[N+](=O)[O-])(C(F)(F)F)C(F)(F)F)cc2)cc1	ALDH1A1 inh inconclusive, PNC inhibitor -108.4 (no result: IMPase cell inh)
